High-throughput results: PubChem BioAssay, several laboratories
esBAF inh: Bmi1 luciferase reporter increase in mESCs, primary screen, esBAF inhibitor project, mouse ES cells, Bmi1 luciferase knock-in, single point. reporter increase, % at 12.5 µM. 24 h; 100% = twice the neutral-well signal. actives 2% (n = 350,000); in the data active means activation above about 40%; inconclusive means no clear call, values can overlap the other calls;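 further: a rise in the Bmi1 reporter signal indicates esBAF inhibition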
AHR activator: AHR activators, primary screen, cell-based, luminescence, luciferase reporter, human. Aryl hydrocarbon receptor (Homo sapiens), P35869. AHR-responsive luciferase reporter cells. activation, % at 5 µM. actives 2.5% (n = 320,000). AID 2796, 2010; in the data active means activation above about 47%
Target sequence (P35869 whole entry, looked up): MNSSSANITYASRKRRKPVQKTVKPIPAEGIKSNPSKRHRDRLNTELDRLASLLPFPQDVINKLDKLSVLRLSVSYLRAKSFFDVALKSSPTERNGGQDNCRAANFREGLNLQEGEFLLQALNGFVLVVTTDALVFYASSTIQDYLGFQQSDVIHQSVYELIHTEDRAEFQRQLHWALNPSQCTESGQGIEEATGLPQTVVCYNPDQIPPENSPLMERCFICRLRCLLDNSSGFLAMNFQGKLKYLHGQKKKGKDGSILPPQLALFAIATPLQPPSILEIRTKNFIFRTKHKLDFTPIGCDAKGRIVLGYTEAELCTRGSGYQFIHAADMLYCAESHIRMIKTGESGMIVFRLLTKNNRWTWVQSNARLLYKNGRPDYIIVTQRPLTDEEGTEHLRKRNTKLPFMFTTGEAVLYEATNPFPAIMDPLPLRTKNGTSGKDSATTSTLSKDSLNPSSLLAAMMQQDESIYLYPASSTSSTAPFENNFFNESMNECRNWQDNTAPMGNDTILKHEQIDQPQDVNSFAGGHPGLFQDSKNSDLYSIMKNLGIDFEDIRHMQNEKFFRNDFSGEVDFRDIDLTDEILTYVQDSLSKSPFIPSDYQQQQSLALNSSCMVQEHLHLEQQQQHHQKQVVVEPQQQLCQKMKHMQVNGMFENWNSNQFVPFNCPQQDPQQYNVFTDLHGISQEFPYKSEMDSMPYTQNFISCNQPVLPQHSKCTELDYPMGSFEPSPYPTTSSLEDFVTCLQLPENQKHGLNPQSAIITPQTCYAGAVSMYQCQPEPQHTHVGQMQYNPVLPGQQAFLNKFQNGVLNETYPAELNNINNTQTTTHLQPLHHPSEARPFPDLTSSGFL
MITF TRPM1 HTS: activators of MITF-driven TRPM1 promoter reporter, primary screen, cell-based, SK-MEL-5, luciferase, single point. SK-MEL-5 TRPM1-promoter luciferase, 24 h; % of positive control, neutral wells = 0. activation, % at 12.5 µM. actives 0.75% (n = 300,000);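 active means mean activation of at least 80% with every replicate also reaching 80%; inconclusive means mean reaches 80% but some replicate falls short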
GAA850 FXN act: FXN promoter activators, primary screen, cell-based, luciferase luminescence, HEK293 lucGAA850; AID 540364, 2011; activation, % at 6 µM; actives 0.56% (n = 360,000); HEK293 lucGAA850 FXN promoter luciferase reporter, 24 h; percent of 10 µM SAHA response;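 active means activation above the average of all compounds screened plus 3 SD, cutoff fixed separately per campaign, cut at about 7.5% in these data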
Wnt bcat act: Wnt/beta-catenin pathway activators, primary screen, cell-based, plate reader, single point; actives 1.2% (n = 300,000); Wnt/beta-catenin reporter cell assay, activator; AID 743398, 2014; activation, % at 9.35 µM; in the data active means activation above about 30%, passing the limit was not always enough; inconclusive means no clear call, values can overlap the other calls
Of the large screens only hits and unclear results are named; the others gave an inactive call. Sampled rows, rich in hits. Any-hit rate of the full collection: about 4.2%.

Cc1ccc(O)c(C2=Nc3ccccc3C2(C)C)c1	esBAF inh 67, MITF TRPM1 HTS 98
Cc1ccc(N2CN(CCC3=CCCCC3)CNC2=S)cc1	Wnt bcat act 49 (no result: MITF TRPM1 HTS)
Cc1ccc(OC(=O)Nc2ccccc2)cc1	esBAF inh 50, MITF TRPM1 HTS inconclusive
CC(C)n1cnc2c(Nc3cccc(F)c3)nc(NCCO)nc21	AHR activator 66
Nc1n[nH]c(-c2ccc(Br)cc2)c1Cl	AHR activator 62
Cc1cccc(OCCCn2c(=O)oc3ccccc32)c1	esBAF inh 48
CCOC(=O)c1c(NC(=O)CC)sc(C(=O)N2CCCCC2)c1C	none (no result: Wnt bcat act)
Cc1ccc(Cc2c(-c3ccc(Br)cc3)nc3ccc(Cl)cn23)cc1	none (no result: AHR activator, MITF TRPM1 HTS, GAA850 FXN act)
CCCOC(=O)c1ccc(NC(=O)CSC2=Nc3ccccc3C3CC=NN23)cc1 (configuration not stated)	none (no result: MITF TRPM1 HTS)
COc1ccc(Nc2nc(N)nc(SCc3nnc(C)s3)n2)cc1	AHR activator 56 (no result: Wnt bcat act)
O=C(CN1CCCc2ccccc21)N/N=C/c1ccc(F)cc1F	none
Cc1cc(Br)cc(Cl)c1OCC(=O)N1CCN(C(=O)c2ccco2)CC1	Wnt bcat act 59
Cc1c(CCOC(=O)CC23CC4CC(CC(C4)C2)C3)sc[n+]1CC(=O)c1ccc(Br)cc1	none (no result: MITF TRPM1 HTS, Wnt bcat act)
Cn1ncc([N+](=O)[O-])c1C(=O)Nc1ccc(Cl)cc1	AHR activator 72
NC(=O)c1ccc(NC(=O)C#Cc2ccccc2)cc1	Wnt bcat act 41
C[C@H]1CN([C@@H](C)CO)C(=O)Cc2cc(NC(=O)CCCCCC(=O)Nc3ccccc3N)ccc2O[C@H]1CN(C)S(=O)(=O)c1ccccc1	none (no result: AHR activator, MITF TRPM1 HTS, GAA850 FXN act, Wnt bcat act)
c1cncc(C2Nc3ccccc3-c3nc4ccccc4n32)c1 (configuration not stated)	esBAF inh 59
O=C(C[C@H]1CC[C@@H]2[C@H](COC[C@H](O)CN2C(=O)c2ccc(F)cc2)O1)NCCCN1CCOCC1	none (no result: AHR activator, MITF TRPM1 HTS, GAA850 FXN act, Wnt bcat act)
C[C@@H]1CN([C@H](C)CO)C(=O)c2cc(NS(=O)(=O)c3ccc(Cl)cc3)ccc2O[C@@H]1CN(C)C	none (no result: AHR activator, MITF TRPM1 HTS, GAA850 FXN act, Wnt bcat act)
C[C@H](CO)N1C[C@H](C)[C@@H](CN(C)CC2CCCC2)Oc2ncc(C#C[C@@H](C)O)cc2C1=O	none (no result: AHR activator, MITF TRPM1 HTS, GAA850 FXN act, Wnt bcat act)
N#C/C(=C\c1ccc(F)cc1)c1nc(-c2ccco2)cs1	esBAF inh 79
COc1ccccc1CNC(=O)C[C@H]1CC[C@@H]2[C@H](COC[C@H](O)CN2C(=O)Nc2ccc(Cl)cc2)O1	esBAF inh 43 (no result: AHR activator, MITF TRPM1 HTS, GAA850 FXN act, Wnt bcat act)
CC(C)c1ccc(NC(=O)COC(=O)CC2CCCC2)cc1	none (no result: MITF TRPM1 HTS)
Cc1ccc(C(=O)Nc2cccnc2)cc1S(=O)(=O)N1CCCC1	AHR activator 54
CCOc1ccc(/C=C/C(=O)Nc2cccc(C(C)=O)c2)cc1	esBAF inh 58.8 (no result: Wnt bcat act)
COC(C(=O)N1CCC(n2nccc2NC(=O)C2CC2)CC1)c1ccccc1 (configuration not stated)	esBAF inh 44
COC(=O)C1=C(C)NC2=C(C(=O)CCC2)C1c1cn(Cc2ccc(Cl)cc2Cl)nc1-c1ccccc1 (configuration not stated)	none (no result: Wnt bcat act)
CCOc1ccc(C(=O)NC2=NCCS2)cc1	none (no result: esBAF inh, MITF TRPM1 HTS, GAA850 FXN act)
c1ccc(-c2csc(Nc3cccnc3)n2)cc1	none (no result: esBAF inh)
Cc1noc(C)c1S(=O)(=O)Nc1cccc2c1O[C@H](CN(C)C(=O)Nc1ccc3c(c1)OCO3)[C@H](C)CN([C@@H](C)CO)C2=O	none (no result: AHR activator, MITF TRPM1 HTS, GAA850 FXN act, Wnt bcat act)
C/C(=N\OC(=O)c1cccc(C(F)(F)F)c1)c1sc(-c2ccccc2)nc1C	esBAF inh 77, MITF TRPM1 HTS inconclusive (no result: Wnt bcat act)
COc1cccc(NC(=O)C2Cc3ccccc3CN2C(=O)c2ccco2)c1 (configuration not stated)	esBAF inh 57
Cc1ccc(S(=O)(=O)CCC(=O)NCCN2C(=O)S/C(=C\c3ccccc3)C2=O)cc1	esBAF inh 45
CCCNC(=O)N1C[C@H](C)[C@H](OC)CN(C)C(=O)c2cc(NS(=O)(=O)CC(F)(F)F)ccc2OC[C@H]1C	none (no result: AHR activator, MITF TRPM1 HTS, GAA850 FXN act, Wnt bcat act)
COc1ccc(CNC(=O)c2ccc(C(C)C)cc2)cc1	MITF TRPM1 HTS 104 (no result: esBAF inh)
Cc1nc2ccc(NC(=O)c3ccco3)cc2s1	MITF TRPM1 HTS 91, Wnt bcat act inconclusive (no result: esBAF inh)
NC(=O)c1cccc(-c2coc3c(C(=O)NCc4ccccc4)cccc23)c1	esBAF inh 50 (no result: AHR activator, MITF TRPM1 HTS)
O=C(NN=C1CCCC1)c1n[nH]c2c1CCCC2	Wnt bcat act 54.1 (no result: esBAF inh)
Cc1ccc2c(c1)/C(=C/c1ccc(F)cc1)C(=O)N2	none
O=C(N[C@H]1CC[C@H](CCNC(=O)c2ccccc2F)O[C@@H]1CO)c1ccc2c(c1)OCO2	none (no result: AHR activator, MITF TRPM1 HTS, GAA850 FXN act, Wnt bcat act)
Fc1cccc(-c2nnn3c2nc(Cl)c2ccccc23)c1	esBAF inh inconclusive, Wnt bcat act 40 (no result: AHR activator)
O=C1CNC(=S)N1CCc1ccc(O)c(O)c1	Wnt bcat act 50 (no result: esBAF inh, MITF TRPM1 HTS)
O=C(NCC[C@@H]1CC[C@@H](NC(=O)c2cnccn2)[C@H](CO)O1)c1ccc2c(c1)OCO2	none (no result: AHR activator, MITF TRPM1 HTS, GAA850 FXN act, Wnt bcat act)
CN(C)C(=O)c1ccc(-c2ccc([C@H]3[C@@H](C#N)N(C(=O)C4CCC4)[C@@H]3CO)cc2)cc1	none (no result: AHR activator, MITF TRPM1 HTS, GAA850 FXN act, Wnt bcat act)
COc1ccc(-c2nsc3c(N4CCN(C(=O)c5ccco5)CC4)ncnc23)cc1	none
CC(O)C(NS(=O)(=O)c1ccc(Cl)cc1)C(=O)OCC(=O)Nc1cccnc1Cl (configuration not stated)	none (no result: esBAF inh)
COc1ccc(Cl)cc1NC(=O)Nc1ccccc1SC	none
O=C(Nc1ccc(Cl)cc1)c1cncs1	AHR activator 68
CCOC(=O)c1ccc(NC(=O)N2CCOCC2)cc1	none (no result: esBAF inh)
Cc1ccc(CC(=O)c2ccc(Cl)cc2)cc1	esBAF inh inconclusive, MITF TRPM1 HTS 92.5
O=C(COC(=O)c1ccc(N2CCCC2=O)cc1)c1ccccc1	esBAF inh 45 (no result: MITF TRPM1 HTS)
C[C@@H]1CN([C@@H](C)CO)C(=O)c2cc(NC(=O)NC3CCCCC3)ccc2O[C@@H]1CN(C)C(=O)Nc1ccc2c(c1)OCO2	none (no result: AHR activator, MITF TRPM1 HTS, GAA850 FXN act, Wnt bcat act)
O=S1(=O)NC2c3ccccc3CC2O1 (configuration not stated)	none
Nc1c(C(=O)c2ccc(Cl)cc2)sc2nc3c(cc12)CCC3	AHR activator 53, MITF TRPM1 HTS 152 (no result: esBAF inh)
Cc1ccc2c(c1)/C(=C/c1ccccc1C)C(=O)N2	AHR activator 57
COc1cc2[nH]cc(C(=O)NCCc3ccccc3)c(=O)c2cc1OC	none (no result: Wnt bcat act)
COC(=O)C[C@H]1C=C[C@@H](NS(=O)(=O)c2ccccc2F)[C@H](CO)O1	none (no result: AHR activator, MITF TRPM1 HTS, GAA850 FXN act, Wnt bcat act)
C[C@H]1CN([C@@H](C)CO)S(=O)(=O)c2ccc(-c3ccccc3)cc2O[C@H]1CN(C)C(=O)C1CC1	none (no result: AHR activator, MITF TRPM1 HTS, GAA850 FXN act, Wnt bcat act)
C/C(=N\OC(=O)c1cccc(C)c1)c1sc(-c2ccccc2)nc1C	none (no result: Wnt bcat act)
O=C(CSc1cccs1)Nc1ccc2ccccc2c1	esBAF inh 60 (no result: MITF TRPM1 HTS, Wnt bcat act)
O=C(/C=C/c1cccs1)Nc1nncs1	none (no result: esBAF inh)
CCOC(=O)c1cnc2cc(-c3ccc(C)cc3)nn2c1C	esBAF inh 71.3 (no result: AHR activator, MITF TRPM1 HTS)
